Among the data in PubChem BioAssay are composite z-score, z-score and composite Z-score values, retold here.

In experiment [1] the test system is Human papillomavirus type 1a protein E7 (residues 44-93). Briefly: small molecules binding HPV E7 44-93 – biochemical, small-molecule microarray, residues 44-93, 635 nm fluorescence, primary screen (AID 1108).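 Further: E7 fragment applied at 1 µg/mL in TBST for 1 h at 4 C; score combines spot fluorescence with its signal to noise ratio.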 To be noted: fluorescence 635 nm, higher = more signal.
Experiment [2] can be described thus: hepatitis C replication reporter changes, two-sided – Huh7 cells, luciferase reporter, HCV replication inhibitor project, primary screen (AID 1109).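 Further: huh7 hepatoma cells harbouring a luciferase neomycin HCV replicon reporter; luciferase luminescence as measure of HCV replicon replication; test concentration not given here.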 The settings on record: Huh7 HCV replicon luciferase reporter, 48 h; higher = more signal. A general note: A reporter such as luciferase makes a cellular process visible.
The target in experiment [3] is Left-right determination factor 2 (Homo sapiens) (UniProt O00292). The experiment in a line: small molecules binding LEFTY2 protein – biochemical, small-molecule microarray, 635 nm fluorescence scan, primary screen (AID 1110). The settings on record: higher = more signal.
Left-right determination factor 2 (Homo sapiens), sequence (O00292 whole entry, looked up): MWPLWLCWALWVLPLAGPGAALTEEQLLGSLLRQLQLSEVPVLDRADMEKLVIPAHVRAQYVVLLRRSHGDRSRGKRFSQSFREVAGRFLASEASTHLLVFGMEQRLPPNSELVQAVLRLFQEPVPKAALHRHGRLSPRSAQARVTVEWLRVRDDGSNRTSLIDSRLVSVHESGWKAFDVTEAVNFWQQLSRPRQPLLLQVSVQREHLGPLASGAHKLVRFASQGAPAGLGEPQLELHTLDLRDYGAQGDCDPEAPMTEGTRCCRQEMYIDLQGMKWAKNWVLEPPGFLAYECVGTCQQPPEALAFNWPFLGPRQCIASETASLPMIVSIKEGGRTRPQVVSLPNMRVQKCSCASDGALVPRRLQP
For experiment [4], the target named is Calmodulin-1 (Homo sapiens) (UniProt P0DP23). The experiment in a line: small molecules binding calmodulin-1 with EGTA – biochemical, small-molecule microarray, Cy5-labelled CALM1, profiling panel (AID 1111).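 Further: labelled calmodulin applied in Tris saline Tween buffer holding calcium plus EGTA and DTT.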 The settings on record: Cy5-CALM1 binding fluorescence, higher = more signal.
The target is the same in experiment [5]. The experiment in a line: small molecules binding Ca-loaded calmodulin-1 – biochemical, small-molecule microarray, Cy5-labelled CALM1, plus calcium, artefact control for SMM control-protein annotation, profiling panel (AID 1112).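 Further: score merges spot fluorescence with signal to noise from triplicate slides.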 The settings on record: Cy5-CALM1 binding fluorescence, higher = more signal.
A short description of experiment [6]: probe aWnt5a binding to arrayed compounds – biochemical, biotinylated probe, 635/667 nm fluorescence, primary screen (AID 1113).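 Further: score merges 667 nm fluorescence intensity with signal-to-noise per printed feature.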 To be noted: small-molecule microarray, higher = more signal.
Experiment [7] can be described thus: probe aShh binding to arrayed compounds – biochemical, biotinylated probe, 635/667 nm fluorescence, primary screen (AID 1114).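 Further: probe is biotin-labelled aShh protein from a stem cell growth factor screen; measures binding of labelled protein to compounds printed on the slide; score merges feature fluorescence at 667 nm with signal-to-noise.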 To be noted: small-molecule microarray, higher = more signal.
A short description of experiment [8]: probe aNog binding to arrayed compounds – biochemical, biotinylated probe, 635/667 nm fluorescence, primary screen (AID 1115).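 Further: probe is biotinylated aNog protein used at 0.15 µg/mL for 1 h at 4 C; z-score combines 667 nm fluorescence of each spot with its signal to noise.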 To be noted: small-molecule microarray, higher = more signal.
The target of experiment [9] is Torsin-1A-interacting protein 1 (Homo sapiens) (UniProt Q5JTV8). Briefly: compound microarray binding of lysate hLAP1 – cell lysate, small-molecule microarray, COS7 lysate, 635/667 nm fluorescence, primary screen (AID 1116). To be noted: 635 nm fluorescence, higher = more signal.
Torsin-1A-interacting protein 1 (Homo sapiens), sequence (Q5JTV8 whole entry, looked up): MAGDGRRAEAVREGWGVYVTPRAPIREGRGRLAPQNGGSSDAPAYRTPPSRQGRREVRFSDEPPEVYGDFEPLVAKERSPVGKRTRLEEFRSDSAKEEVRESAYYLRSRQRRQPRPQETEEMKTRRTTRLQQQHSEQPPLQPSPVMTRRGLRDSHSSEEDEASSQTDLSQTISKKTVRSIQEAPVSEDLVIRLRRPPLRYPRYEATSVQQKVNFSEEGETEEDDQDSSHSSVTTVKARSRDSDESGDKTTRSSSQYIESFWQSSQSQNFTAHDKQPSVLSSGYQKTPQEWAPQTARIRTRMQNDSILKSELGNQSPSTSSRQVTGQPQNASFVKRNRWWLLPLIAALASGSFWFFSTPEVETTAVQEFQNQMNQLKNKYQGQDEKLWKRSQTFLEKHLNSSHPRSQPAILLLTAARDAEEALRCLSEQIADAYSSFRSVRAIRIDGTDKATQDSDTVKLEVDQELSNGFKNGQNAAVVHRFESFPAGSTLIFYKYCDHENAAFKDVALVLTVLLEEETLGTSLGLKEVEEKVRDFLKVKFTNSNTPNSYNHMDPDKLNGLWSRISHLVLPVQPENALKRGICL
The target of experiment [10] is Alpha-bungarotoxin (Bungarus multicinctus) (UniProt P60615). The experiment in a line: compounds binding labelled alpha-BTX control protein – biochemical, small-molecule microarray, Alexa647 label, 635/667 nm fluorescence, artefact control for SMM control protein annotation, profiling panel (AID 1117). The settings on record: alpha-BTX-A647 binding fluorescence, higher = more signal.
Alpha-bungarotoxin (Bungarus multicinctus), sequence (P60615 whole entry, looked up): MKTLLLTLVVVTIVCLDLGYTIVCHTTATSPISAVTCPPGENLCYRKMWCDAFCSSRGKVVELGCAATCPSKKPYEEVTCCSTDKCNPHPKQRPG

The target in a further experiment is Albumin (Bos taurus) (UniProt P02769). Briefly: compounds binding labelled BSA control protein – biochemical, small-molecule microarray, Alexa647 label, 635/667 nm fluorescence, artefact control for SMM control protein annotation, profiling panel (AID 1118).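 Further: score merges 667 nm emission intensity and signal-to-noise per printed compound spot.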 To be noted: BSA-A647 binding, fluorescence 635 nm, higher = more signal.
Albumin (Bos taurus), sequence (P02769 whole entry, looked up): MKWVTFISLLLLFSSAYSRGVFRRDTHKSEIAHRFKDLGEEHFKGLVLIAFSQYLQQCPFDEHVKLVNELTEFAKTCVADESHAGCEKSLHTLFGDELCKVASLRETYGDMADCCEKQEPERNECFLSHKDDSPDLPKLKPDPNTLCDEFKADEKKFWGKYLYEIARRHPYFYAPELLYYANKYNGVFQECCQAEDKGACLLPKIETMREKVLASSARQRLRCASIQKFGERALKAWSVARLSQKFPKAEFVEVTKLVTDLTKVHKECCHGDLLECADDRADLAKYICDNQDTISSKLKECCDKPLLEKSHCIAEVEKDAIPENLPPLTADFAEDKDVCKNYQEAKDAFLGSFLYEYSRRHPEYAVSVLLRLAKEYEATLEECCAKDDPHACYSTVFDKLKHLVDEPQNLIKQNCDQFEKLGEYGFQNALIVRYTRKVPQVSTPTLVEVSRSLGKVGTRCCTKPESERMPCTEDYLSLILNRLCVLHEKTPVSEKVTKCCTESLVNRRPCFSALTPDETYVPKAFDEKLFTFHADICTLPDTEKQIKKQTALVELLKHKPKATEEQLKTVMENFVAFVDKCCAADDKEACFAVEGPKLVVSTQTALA
A short description of experiment [11]: probe aXIP binding to arrayed compounds – biochemical, NeuroSMM set, 635/667 nm fluorescence, primary screen (AID 1119).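 Further: probe is the protein aXip251-270 applied at 1 µg/mL to compound-printed slides; binding of probe to printed compounds measured as 667 nm fluorescence plus signal to noise.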 To be noted: small-molecule microarray, higher = more signal, called active from +8 up or from −8 down.
The nature of experiment [12]: probe aNOTCH3 binding on compound microarray – biochemical, small-molecule microarray, 635/667 nm fluorescence, primary screen (AID 1120).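 Further: probe is a biotin-tagged antibody raised against NOTCH3 rather than NOTCH3 protein; score merges spot fluorescence near 667 nm with spot signal to noise.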 The settings on record: higher = more signal.
The nature of experiment [13]: probe aNOTCH2 binding on compound microarray – biochemical, small-molecule microarray, 635/667 nm fluorescence, primary screen (AID 1121).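 Further: score merges feature fluorescence read at 667 nm with its signal to noise.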 The settings on record: higher = more signal.
For experiment [14], the target named is Carbonic anhydrase 2 (Homo sapiens) (UniProt P00918). Briefly: compounds binding carbonic anhydrase 2 – biochemical, small-molecule microarray, Alexa647-labelled CAII, profiling panel (AID 1122). To be noted: CAII-A647 binding fluorescence, higher = more signal.
Experiment [15] in a line: COS7 lysate on small-molecule microarray, probe aHis, 635 nm (AID 1123).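 Further: z-score combines 667nm fluorescence intensity with signal-to-noise per printed compound spot.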 The settings on record: COS7 cell lysate, fluorescence, higher = more signal.
Experiment [16] is described as follows: probe aLAP1 signal on lysate-treated microarray – cell lysate, small-molecule microarray, COS7 lysate, primary screen (AID 1124).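 Further: lysate comes from COS7 cells expressing LAP1 and is applied at 0.3 µg/mL; score merges spot fluorescence near 667 nm with signal-to-noise over triplicate slides.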 The settings on record: probe aLAP1, fluorescence, higher = more signal.
For the next experiment, the system named is Sam68 (KHDRBS1). The experiment in a line: compounds binding KHDRBS1 protein – biochemical, small-molecule microarray, 635 nm fluorescence, primary screen (AID 1125).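 Further: score merges 667 nm channel intensity with signal to noise over triplicate slides.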 To be noted: higher = more signal.
For experiment [17], the system named is Chordin-like protein 2 (CHRDL2). Briefly: compounds binding chordin-like 2 – biochemical, small-molecule microarray, 635 nm fluorescence, primary screen (AID 1126).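 Further: printed compound slides probed with Chrdl2 protein at 4 µg/mL for 1 h at 4 C; score merges 667 nm emission intensity with signal to noise over three replicate slides.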 To be noted: fluorescence 635 nm, higher = more signal.
For experiment [18], the target named is Concanavalin-A (Canavalia ensiformis) (UniProt P02866). Briefly: compounds binding concanavalin A lectin – biochemical, small-molecule microarray, Alexa647 label, 635 nm, artefact control for SMM control protein annotation, primary screen (AID 1127).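 Further: z combines 667 nm emission intensity with signal-to-noise across three replicate slides.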 To be noted: ConA-A647 binding fluorescence, higher = more signal.
Concanavalin-A (Canavalia ensiformis), sequence (P02866 whole entry, looked up): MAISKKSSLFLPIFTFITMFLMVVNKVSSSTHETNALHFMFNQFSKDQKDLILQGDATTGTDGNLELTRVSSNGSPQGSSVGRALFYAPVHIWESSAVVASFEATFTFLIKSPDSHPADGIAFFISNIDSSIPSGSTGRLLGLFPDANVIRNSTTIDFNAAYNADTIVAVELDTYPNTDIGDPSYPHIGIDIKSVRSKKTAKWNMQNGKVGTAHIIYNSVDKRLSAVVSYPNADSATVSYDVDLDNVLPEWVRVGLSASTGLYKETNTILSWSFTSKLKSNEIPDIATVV

Activity calls are given as the source filed them.

Take `O=C1O[C@H](c2ccccc2)[C@H](c2ccccc2)N2[C@H]1[C@@H](C(=O)NC[C@H](O)c1ccccc1)[C@]1(C(=O)Nc3ccc(C#CCCO)cc31)[C@H]2c1ccccc1OCCO`: the composite z-score in [1] was 1.4; in [3], -0.66; in experiment [4] it was 0.548; in experiment [5] it was -0.0628; in experiment [6], -0.147; in experiment [7], 0.149. In addition, the composite z-score in experiment [8] is -0.0503; in experiment [9] it was 1.35; in [10] it was 2.1; in the experiment with Albumin (Bos taurus) it was 0.695; in experiment [12], -0.0581; in [13], -0.0666. The composite z-score in [14] was 0.597; in [15], 2.38; in [16], 0.728; in the experiment with Sam68 (KHDRBS1), 1.29; in [17], -0.189; in experiment [18], 1.02. In addition, the z-score in experiment [2] is -1.47. In addition, the composite Z-score in experiment [11] is 1.27 (inactive).
In the case of `CN1C(=O)C2C=CC(C(O)c3ccc(-c4ccccc4)s3)N(Nc3ccccc3)C2C1=O` (stereo not given), the composite z-score in experiment [1] is 0.965; in [3], 0.0874; in experiment [4], 1.41; in [5] it was 0.186; in [6], -0.0103; in experiment [7], 0.296. Moreover, the composite z-score in experiment [8] came to 1.49; in [9], 1.07; in [10], 2; with Albumin (Bos taurus), 0.945; in experiment [12] it was 0.403; in [13], 0.135. Further, the composite z-score in experiment [14] was 0.714; in experiment [15] it was 1.94; in experiment [16] it was 0.32; with Sam68 (KHDRBS1), 1.24; in experiment [17], -0.121; in experiment [18], 1.15. The z-score in experiment [2] was -0.593. Also, in [11], the composite Z-score was 0.498 (inactive).
As for `COC(=O)[C@@]1(Cc2ccc(F)cc2)[C@H]2c3cc(C(=O)N4CCCC4)n(CCO)c3C[C@H]2CN1C(=O)c1ccccc1`, the composite z-score in experiment [1] is 0.0213; in experiment [3], -0.83; in experiment [4], -0.07; in [5] it was 0.723; in [6], 0.229; in [7] it was 0.381. For the same compound, the composite z-score in experiment [8] is -0.662; in [9], 0.956; in experiment [10] it was -0.063; with Albumin (Bos taurus), 0.503; in experiment [12], 0.329; in [13], 0.227. In addition, the composite z-score in [14] was 0.753; in experiment [15] it was 3.45; in experiment [16], 0.393; in the experiment with Sam68 (KHDRBS1), -2.03; in [17] it was -1.04; in [18], -0.242. For the same compound, in experiment [2], the z-score was -1. Moreover, the composite Z-score in experiment [11] was -0.196 (inactive).
Take `Cc1ccc(F)cc1S(=O)(=O)N[C@@H]1CCN(Cc2ccc3c(c2)OCO3)C1`: the composite z-score in [1] is -0.28; in [3] it was 0.198; in experiment [4] it was -0.786; in [5], -0.997; in experiment [6], -0.176; in experiment [7], -0.0626. The composite z-score in experiment [8] is -0.12; in [9] it was 0.636; in experiment [10], 0.445; with Albumin (Bos taurus), 0.167; in experiment [12], -0.129; in experiment [13] it was -0.147. The composite z-score in experiment [14] is 0.0085; in [15] it was -0.702; in experiment [16], 0.0521; in the experiment with Sam68 (KHDRBS1), -0.148; in experiment [17] it was 0.0213; in experiment [18] it was -0.319. The z-score in [2] is -1.98. Also, the composite Z-score in [11] is -0.0662 (inactive).
Turning to `CCCC[C@H]1OB(O)C[C@H]2C1=C(C)C[C@H]1C(=O)C=CC(=O)[C@H]12`, the composite z-score in experiment [1] is 1.04; in experiment [3], 0.686; in experiment [4], -0.321; in experiment [5], -0.741; in experiment [6], -0.132; in experiment [7], 0.0278. Besides, the composite z-score is -0.109 in experiment [8]; 0.0514 in experiment [9]; 0.178 in experiment [10]; -0.324 with Albumin (Bos taurus); 0.0159 in experiment [12]; -0.106 in experiment [13]. The composite z-score in experiment [14] stood at 0.011; in experiment [15] it was 0.423; in [16], 0.121; with Sam68 (KHDRBS1), 1.04; in experiment [17] it was 0.821; in experiment [18], 0.544. Further, in experiment [2], the z-score is -2.52. Further, the composite Z-score in [11] is -0.0764 (inactive).
